153 variants from a collection of fitness landscapes (doi:10.1126/science.1257360) can be followed below.

The full ranking holds about 140,000 sequences; the median of “enrichment ratio after two sorts for PhoP signalling” is about 0, and the highest 2% start at about 11. This is one part of a sample in which the highest values are shown more often than they occur.

The labels stand for the following.
B1: PhoQ; a variant is named by its letters at X, in order, P23837 (parent)
chain: MKKLLRLFFPLSLRVRFLLATAAVVLVLSLAYGMVALIGYSVSFDKTTFRLLRGESNLFYTLAKWENNKLHVELPENIDKQSPTMTLIYDENGQLLWAQRDVPWLMKMIQPDWLKSNGFHEIEADVNDTSLLLSGDHSIQQQLQEVREDDDDAEMTHSVAVNVYPATSRMPKLTIVVVDTIPVELKSSYMVWSWFIYVLSANLLLVIPLLWVAAWWSLRPIEALAKEVRELEEHNRELLNPATTRELTSLVRNLNRLLKSERERYDKYRTTLTDLTHSLKTPLXXLQXXLRSLRSEKMSVSDAEPVMLEQISRISQQIGYYLHRASMRGGTLLSRELHPVAPLLDNLTSALNKVYQRKGVNISLDISPEISFVGEQNDFVEVMGNVLDNACKYCLEFVEISARQTDEHLYIVVEDDGPGIPLSKREVIFDRGQRVDTLRPGQGVGLAVAREITEQYEGKIVAGESMLGGARMEVIFGRQHSAPKDE

Variants of B1 are the subject of this assay. The experiment in a line: enrichment ratio after two sorts for PhoP signalling (ratio (wild type AVST 3.29)); higher = more functional. Conditions: with PhoP (E. coli).
As to NFLN, the enrichment ratio was found to be 0.688.

As for AFWR, the enrichment ratio was not above 0.25.

For ASTS, the enrichment ratio was determined as 9.85.

Regarding ADLV, the enrichment ratio was 8.2.

As to ASLC, the enrichment ratio was 16.7.

In the case of KSLF, the enrichment ratio is not above 0.25.

Consider ASFM, for which the enrichment ratio came out at 6.83.

On to VRLC, for which the enrichment ratio was not above 0.25.

Consider ASLV, for which the enrichment ratio amounted to 18.7.

In the case of NSLF, the enrichment ratio was not above 0.25.

Take ASLM: the enrichment ratio amounted to 15.3.

For the variant ASNS, the enrichment ratio is not above 0.25.

On to ASHK, for which the enrichment ratio was not above 0.25.

Turning to ASLF, the enrichment ratio came to 12.2.

In the case of NIYP, the enrichment ratio is not above 0.25.

On to LAFW, for which the enrichment ratio was not above 0.25.

As to YYWT, the enrichment ratio is not above 0.25.

For the variant ASTK, the enrichment ratio is not above 0.25.

Regarding ASDK, the enrichment ratio was not above 0.25.

As for VRLL, the enrichment ratio was not above 0.25.

In the case of ASLS, the enrichment ratio was determined as 10.2.

For the variant ASTI, the enrichment ratio was determined as 13.9.

With ASTQ, the enrichment ratio came to 3.55.

In the case of ASWI, the enrichment ratio was 2.59.

Regarding ASLL, the enrichment ratio worked out at 19.9.

With ASLI, the enrichment ratio turned out to be 12.7.

ASLK: the enrichment ratio was found to be 8.78.

ASLA: the enrichment ratio amounted to 14.6.

In the case of FNCT, the enrichment ratio was not above 0.25.

VWPK: the enrichment ratio is not above 0.25.

As for EMQV, the enrichment ratio is not above 0.25.

Consider RTWK, for which the enrichment ratio was not above 0.25.

As for KHEA, the enrichment ratio is not above 0.25.

Turning to EWFR, the enrichment ratio is not above 0.25.

As to KSLY, the enrichment ratio was not above 0.25.

Turning to ASMT, the enrichment ratio was 12.

As to ASNT, the enrichment ratio was not above 0.25.

On to KSMT, for which the enrichment ratio was not above 0.25.

Regarding ASNY, the enrichment ratio was not above 0.25.

For the variant ASLT, the enrichment ratio turned out to be 11.9.

For ASFT, the enrichment ratio is 1.36.

On to ASLY, for which the enrichment ratio is 13.9.

For the variant KHPW, the enrichment ratio is not above 0.25.

As to MQFI, the enrichment ratio stood at 0.491.

Regarding WDYP, the enrichment ratio was not above 0.25.

For the variant ATVW, the enrichment ratio came to 3.56.

Regarding WCCW, the enrichment ratio is not above 0.25.

For MCYM, the enrichment ratio was found to be 14.1.

Regarding MLYN, the enrichment ratio turned out to be 1.73.

Regarding KCYM, the enrichment ratio is not above 0.25.

Consider MLYM, for which the enrichment ratio was determined as 8.36.

Take KCYN: the enrichment ratio is not above 0.25.

MCYN: the enrichment ratio turned out to be 11.3.

In the case of QGPI, the enrichment ratio was not above 0.25.

For VQSP, the enrichment ratio was not above 0.25.

As to FRQT, the enrichment ratio is not above 0.25.

Take YETN: the enrichment ratio is not above 0.25.

For ACSM, the enrichment ratio worked out at 13.2.

ACSF: the enrichment ratio was found to be 13.3.

Consider ACGR, for which the enrichment ratio is not above 0.25.

In the case of ACSK, the enrichment ratio worked out at 4.64.

GKCK: the enrichment ratio was not above 0.25.

Regarding TDGP, the enrichment ratio was not above 0.25.

Regarding RGGM, the enrichment ratio was not above 0.25.

Turning to NMRS, the enrichment ratio is not above 0.25.

Take NMSA: the enrichment ratio is not above 0.25.

Consider HPHS, for which the enrichment ratio is not above 0.25.

With KMQE, the enrichment ratio was not above 0.25.

Take YTQE: the enrichment ratio was not above 0.25.

For the variant PTQE, the enrichment ratio is not above 0.25.

Turning to LAQE, the enrichment ratio is not above 0.25.

As to RNQE, the enrichment ratio is not above 0.25.

TIQE: the enrichment ratio is 15.1.

In the case of TQQE, the enrichment ratio was found to be 44.9.

With AIQE, the enrichment ratio is not above 0.25.

In the case of GGQE, the enrichment ratio is not above 0.25.

For TIQC, the enrichment ratio amounted to 0.791.

For TKQE, the enrichment ratio came to 16.5.

TGQE: the enrichment ratio came to 24.5.

Take YCTL: the enrichment ratio worked out at 0.295.

YAID: the enrichment ratio was not above 0.25.

With WAIW, the enrichment ratio is not above 0.25.

Regarding TIAS, the enrichment ratio was found to be 11.1.

With HPPD, the enrichment ratio was not above 0.25.

For the variant HRCR, the enrichment ratio was not above 0.25.

For the variant RAAD, the enrichment ratio was not above 0.25.

Regarding GWLP, the enrichment ratio is not above 0.25.

As to FRVC, the enrichment ratio was not above 0.25.

As for TLQE, the enrichment ratio is 11.7.

As to SQQE, the enrichment ratio was not above 0.25.

With KAQE, the enrichment ratio is not above 0.25.

As to KSQE, the enrichment ratio is not above 0.25.

As for SLQE, the enrichment ratio is not above 0.25.

As to SNQE, the enrichment ratio is 18.7.

In the case of RSER, the enrichment ratio was not above 0.25.

For WLMW, the enrichment ratio was not above 0.25.

As for YVFS, the enrichment ratio is not above 0.25.

On to GCFM, for which the enrichment ratio is not above 0.25.

On to EFLK, for which the enrichment ratio is not above 0.25.

Consider TFFG, for which the enrichment ratio is not above 0.25.

Regarding TFTG, the enrichment ratio amounted to 13.3.

WILG: the enrichment ratio was not above 0.25.

As for TFLG, the enrichment ratio worked out at 11.8.

Take PFLG: the enrichment ratio was not above 0.25.

In the case of TFAG, the enrichment ratio came to 2.03.

As to VSRM, the enrichment ratio was not above 0.25.

As for TEYG, the enrichment ratio came to 1.95.

Regarding LQQQ, the enrichment ratio was not above 0.25.

Turning to KAGI, the enrichment ratio is not above 0.25.

As to TAFP, the enrichment ratio was 0.47.

NAGI: the enrichment ratio was not above 0.25.

Turning to TAQQ, the enrichment ratio stood at 32.8.

For the variant TAGI, the enrichment ratio worked out at 13.1.

On to YTNC, for which the enrichment ratio was not above 0.25.

Take SRQY: the enrichment ratio was not above 0.25.

SQFA: the enrichment ratio was not above 0.25.

TTYY: the enrichment ratio came out at 2.55.

As for YTNY, the enrichment ratio is not above 0.25.

Turning to STNY, the enrichment ratio was 14.2.

As to TTNY, the enrichment ratio amounted to 25.4.

Turning to TTNS, the enrichment ratio came out at 3.5.

Take HVQK: the enrichment ratio is not above 0.25.

Regarding PLIG, the enrichment ratio is not above 0.25.

VDHE: the enrichment ratio is not above 0.25.

For the variant THGF, the enrichment ratio is 8.21.

In the case of AHGF, the enrichment ratio was not above 0.25.

For VHGF, the enrichment ratio was not above 0.25.

Consider NVTF, for which the enrichment ratio is not above 0.25.

As for TMHF, the enrichment ratio came to 1.51.

As to AIGF, the enrichment ratio is 11.6.

Turning to WITF, the enrichment ratio was not above 0.25.

For TMTF, the enrichment ratio worked out at 11.5.

KCGF: the enrichment ratio was not above 0.25.

On to TMGF, for which the enrichment ratio worked out at 13.3.

With TGGF, the enrichment ratio amounted to 15.

As to CFGF, the enrichment ratio was not above 0.25.

On to WAVD, for which the enrichment ratio was not above 0.25.

Regarding HSRC, the enrichment ratio was not above 0.25.

For the variant RGHS, the enrichment ratio is not above 0.25.

Turning to VKVV, the enrichment ratio was not above 0.25.

In the case of MFSR, the enrichment ratio was not above 0.25.

As to LVPR, the enrichment ratio is not above 0.25.

Turning to GRNL, the enrichment ratio is not above 0.25.

YHIC: the enrichment ratio is not above 0.25.

Turning to PQKS, the enrichment ratio was not above 0.25.

Turning to SIVS, the enrichment ratio was 4.88.

As to TNHF, the enrichment ratio is not above 0.25.

Take PLGF: the enrichment ratio was not above 0.25.

Take EYGF: the enrichment ratio was not above 0.25.

Turning to NVGF, the enrichment ratio was not above 0.25.

As to TLGF, the enrichment ratio is 12.8.

With SLGF, the enrichment ratio came to 10.1.

EIGF: the enrichment ratio was found to be 17.3.
